ASM inhibitor: blocks human secretory acid sphingomyelinase. P17405. placental ASM, HMU-PC fluorogenic substrate, 60 min. Potency, µM (highest dose often 57.5 µM), inactives show at the top dose activity change, negative = inhibition, most hits filed as inhibitors. 0.006% of 340,000 active. AID 504937; also: potency is read from the fitted curve at half-maximal effect
Target sequence (P17405 47-631 limits assumed): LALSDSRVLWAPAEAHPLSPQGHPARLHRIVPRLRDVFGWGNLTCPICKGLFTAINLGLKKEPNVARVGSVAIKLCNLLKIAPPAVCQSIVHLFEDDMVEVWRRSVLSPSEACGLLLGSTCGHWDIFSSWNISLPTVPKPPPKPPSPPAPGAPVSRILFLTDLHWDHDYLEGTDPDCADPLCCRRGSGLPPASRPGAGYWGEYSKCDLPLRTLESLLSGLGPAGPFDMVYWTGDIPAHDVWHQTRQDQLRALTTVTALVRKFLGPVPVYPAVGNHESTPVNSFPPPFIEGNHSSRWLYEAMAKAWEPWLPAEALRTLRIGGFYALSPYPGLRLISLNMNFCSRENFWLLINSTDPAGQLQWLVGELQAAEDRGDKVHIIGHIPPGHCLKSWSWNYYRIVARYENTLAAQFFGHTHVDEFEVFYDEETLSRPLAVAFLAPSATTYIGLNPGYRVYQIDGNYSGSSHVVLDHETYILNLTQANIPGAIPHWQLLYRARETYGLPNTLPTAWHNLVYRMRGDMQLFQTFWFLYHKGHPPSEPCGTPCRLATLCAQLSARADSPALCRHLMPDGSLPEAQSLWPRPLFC
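Steps: dispense placental human ASM, pin compound, wait 10 min at room temperature, add HMU-PC0 substrate at 9 uM final, incubate 60 min at 37 °C, add stop solution raising pH to 10, read fluorescence.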
HepG2 tox: kills HepG2 cells in TGF-b inhibitor counter-screen; HepG2 CAGA-GFP viability, ATP luminescence, 18 h; Potency, µM (titrated, usually from 46.1 µM), for inactives: at the top dose activity change, negative = cytotoxicity, actives largely listed as cytotoxic; 0.76% of 410,000 active; AID 588856; also: potency is read from the fitted curve at half-maximal effect
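CellTiter-Glo luminescence gave cytotoxicity after 18 hours at 37 degrees C. The cells were HepG2 CAGA-GFP in 1% FBS DMEM, stimulated with 500 pg/mL TGF-beta after compound addition. %Activity was normalised to no-cell wells (complete cell-killing) and DMSO (no toxicity), and curves were fitted and classified.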
DT40 TDP1 CPT: growth inhibition of DT40 Tdp1-/-;hTDP1 cells with camptothecin (screen for TDP1 inhibitors); chicken DT40 Tdp1-/-;hTDP1 cells + 20 nM CPT, ATP luminescence, 48 h; Potency, µM (titrated, usually from 46.2 µM), for inactives: at the highest dose activity change, negative = growth inhibition, most hits filed as inhibitors; 12% of 420,000 active; AID 686979; also: potency is read from the fitted curve at half-maximal effect; % is scaled to controls: 0 for no effect and ±100 for the full control effect; nearly all actives have a fitted effect of over 55% in size
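Chicken DT40 Tdp1-/- cells stably complemented with human TDP1 were seeded at 400 cells/well in medium containing 20 nM camptothecin, exposed to pin-transferred compounds, and grown at 37 °C for at least 48 hr. Viability was read as ATP luminescence.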
IL-1B inflam inh: blocks inflammasome-driven IL-1 beta release; THP-1 LPS/ATP IL-1B secretion, AlphaLISA, 16 h; stronger effect = lower value; activity change, % at 57.5 µM; 4.7% of 360,000 active; AID 743279; in the data active = activity change below about -50%; inconclusive = mostly about -30% to -49%; also: % is scaled to controls: 0 for no effect and ±100 for the full control effect
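THP-1 cells pretreated 1 hr with compounds (up to 57.5 uM final), then stimulated with LPS (250 ng/mL final) plus ATP (1.25 mM final); secreted IL-1B measured by AlphaLISA after 16 hr, decreased signal indicating inhibition.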
TGFb inhibitor: blocks TGF-b signaling. 1.2% of 410,000 active. HepG2 CAGA-GFP TGF-b/SMAD3 reporter, GFP fluorescence, 18 h; TGF-beta stimulated, 500 pg/mL final. Potency, µM (series often up to 46.1 µM), for inactives: at the highest dose activity, negative = inhibition, actives largely listed as inhibitors; also: potency is read from the fitted curve at half-maximal effect; % is scaled to controls: 0 for no effect and ±100 for the full control effect; nearly all actives have a fitted effect of over 65% in size
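TGF-beta reporter screen: HEPG2 CAGA-GFP, 1% FBS, 500 pg/mL TGF-beta final, 18 h; per-cell GFP summed per well; curves fitted and categorized by class.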
TDP1 cell noCPT: qHTS for Inhibitors of human tyrosyl-DNA phosphodiesterase 1 (TDP1): qHTS in cells in absence of CPT | DT40 Tdp1-/- hTDP1 cells, no CPT, ATP luminescence, 48 h | Potency, µM (doses to about 46.2 µM), inactives show top-dose activity change, negative = growth inhibition, hits mostly inhibitors | 15% of 420,000 active; also: potency is read from the fitted curve at half-maximal effect; % is scaled to controls: 0 for no effect and ±100 for the full control effect; nearly all actives have a fitted effect of over 55% in size
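DT40 Tdp1-/-;hTDP1 cells, no CPT (DMSO vehicle only), 400 cells/well; compounds pin-transferred; ≥48 hr, 37 °C; CellTiter-Glo 30 min RT dark, luminescence read.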
An asterisk follows results filed as active; ? = inconclusive; · = no result given. The list is not random: actives were taken first. Their share in the collection is about 19%. Unless noted, calls follow the shape of the dose curve; as a rule, active = well fitted curve in the direction sought with a large enough effect; inconclusive = small, poorly fitted or top-dose-only effect, or another doubt; inactive = no such curve, though single readings can be large; an effect the other way counts as inactive or inconclusive.

SMILES | ASM inhibitor | HepG2 tox | DT40 TDP1 CPT | IL-1B inflam inh | TGFb inhibitor | TDP1 cell noCPT
Cc1ccc(-c2c3c(=O)n(C)c(=O)n(C)c3cn2-c2cc(C)ccc2O)cc1 | · | -48.2% | ? | · | ? | ?
NC(=O)c1cc(Cc2ccccc2)sc1NC(=O)c1ccco1 | -14.2% | -4.0% | ? | -56.0* | -0.7% | 11.6µM*
CCOc1ccc(N2CC(c3nc4ccccc4n3CCOc3ccccc3OC)CC2=O)cc1 (stereo unspecified) | · | -12.0% | ? | · | ? | 23.1µM*
CCOC(=O)CC(N)c1ccc2c(c1)OCO2 (stereo unspecified) | 5.0% | 8.8% | -20.2% | -23.3 | 8.4% | -20.4%
CN(C)c1ncnc2c1ncn2[C@H]1CN(Cc2cccs2)C[C@@H](CO)O1 | · | 2.5% | -8.9% | 21.0 | 29.8% | -7.6%
CCN(CC)C(=O)CSc1nc2c(sc(=S)n2CC)c(=O)n1-c1ccccc1 | -2.0% | 3.4% | -18.2% | -10.7 | ? | -29.8%
COc1ccc(/C=C/C(=O)OCC(=O)N2c3ccccc3CC2C)c(OC)c1 (stereo unspecified) | · | -6.0% | ? | -19.9 | 2.1% | 18.4µM*
CCOC(=O)C1CCN(C(=O)c2[nH]c(C(F)(F)F)nc2-c2ccccc2)CC1 | · | -6.7% | -2.5% | 10.9 | 1.1% | 4.0%
O=C(CNc1ccccc1)N/N=C/c1ccc([N+](=O)[O-])o1 | -3.9% | 11.2µM* | 10.3µM* | ? | ? | 7.31µM*
Nc1c(-c2ccc(C(F)(F)F)cc2)nc2ncccn12 | · | · | -25.6% | 5.3 | · | ?
Cc1cccc(-n2c(SCC(=O)NCc3ccco3)nc3ccccc3c2=O)c1 | -4.1% | -31.8% | 10.3µM* | ? | 14.6% | ?
CC1(C)CC(=O)C(C(C2=C(O)CC(C)(C)CC2=O)c2cccs2)C(=O)C1 (stereo unspecified) | -1.1% | -82.8% | ? | -96.1* | ? | ?
CCOC(=O)c1cccc(NC(=O)c2cc(CN3CCOCC3)on2)c1 | · | -3.1% | 1.9% | · | -0.2% | 1.8%
O=C1c2ccccc2S(=O)(=O)c2cc(N3CCOCC3)ccc21 | -7.1% | -34.7% | 11.6µM* | ? | -23.7% | 20.6µM*
Cc1ccccc1Nc1ncnc(N)n1 | -1.0% | -9.8% | 2.0% | -11.4 | ? | -2.4%
Cc1ccc(C)c(SCC(=O)Nc2nnc(-c3ccccc3)o2)c1 | -2.0% | -38.7% | ? | 9.0 | ? | ?
Cc1ccc(S(=O)(=O)N=S(CC2CC2(Cl)Cl)CC2CC2(Cl)Cl)cc1 (stereo unspecified) | 2.9% | -24.0% | 23.1µM* | -5.4 | -7.1% | 25.9µM*
Cc1ccc(C(=O)c2cn(Cc3cccc(Cl)c3)c3nc(C)ccc3c2=O)cc1 | · | -31.4% | ? | · | -20.4% | ?
COc1ccc(-c2nc3sc(CCNC(=O)c4ccccc4C)c(C)n3n2)cc1 | · | -23.1% | ? | · | -22.7% | ?
Cc1cc(=O)[nH]c(SCC(=O)N2CCN(c3ccccc3)CC2)n1 | · | -10.5% | -13.2% | · | · | -16.1%
COC(=O)c1ccc(C(=O)OC)c(NC(=O)C2CCCO2)c1 (stereo unspecified) | 19.4% | 4.3% | -10.8% | 14.7 | 8.9% | -10.5%
O=C(CCS(=O)(=O)c1ccccc1)Nc1ncc([N+](=O)[O-])s1 | -0.4% | -58.3% | 8.2µM* | -76.4* | 15.8µM* | 10.3µM*
Cc1nnsc1S(=O)c1ccc(Br)cc1 (stereo unspecified) | 4.7% | 4.3% | 18.4µM* | -8.0 | 2.5% | ?
O=c1c2ccccc2nc2sc(Nc3ccc(F)cc3)nn12 | 0.5% | 2.4% | · | · | -4.7% | ·
C=CCNC(=O)c1cc(-c2ccccc2)sc1N | · | · | ? | -10.1 | · | ?
SMILES | ASM inhibitor | HepG2 tox | DT40 TDP1 CPT | IL-1B inflam inh | TGFb inhibitor | TDP1 cell noCPT
COc1ccc(Cc2nc(-c3ccccc3)no2)cc1 | -0.2% | -11.9% | -11.8% | 36.6 | -17.4% | -16.3%
CC(=O)c1c(C)[nH]c(C(=O)OCC(=O)N(Cc2ccccc2)C(C)(C)C)c1C | -3.0% | -8.9% | ? | 17.5 | 20.0% | ?
CN(CCCC(=O)NCc1ccc2c(c1)OCO2)S(=O)(=O)c1ccc([N+](=O)[O-])cc1 | -0.7% | -38.9% | ? | -2.9 | -25.3% | 23.1µM*
CCCCN(C=O)c1c(CC)nc2c(OCC3CCCCC3)cccn12 | · | -39.4% | 20.6µM* | -4.2 | 12.6µM* | 9.2µM*
O=c1nc(-c2ccccc2)c(-c2ccccc2)n[nH]1 | -2.6% | -6.1% | 2.9% | 15.7 | 3.4% | 1.1%
Cc1ccc2c(c1)c1c3n2CC(=C2C(=O)OC(C)(C)OC2=O)NC3CCC1 (stereo unspecified) | 0.0% | -6.1% | 20.6µM* | -0.8 | ? | 20.6µM*
CCCNC(=O)C1CN(S(=O)(=O)c2ccc(Cl)s2)c2ccccc2O1 (stereo unspecified) | 0.0% | -18.2% | ? | 3.9 | -2.6% | ?
COc1ccc(CCNC(=O)c2cc(-c3ccccc3)nc3ccccc23)cc1OC | · | -23.1% | · | · | -1.1% | ·
CN(C(=S)NC(=O)Cc1ccccc1)c1ccccc1 | -2.0% | -54.9% | ? | -60.5* | ? | ?
CC(=O)c1cccc(NC(=O)c2nc(-c3ccccc3)n(-c3cccc(Cl)c3)n2)c1 | · | -23.7% | 16.4µM* | · | -15.0% | 13µM*
CCOc1ccc(NC(=S)N2CCC(C(=O)c3ccc(OC)cc3)CC2)cc1 | · | -8.7% | 16.4µM* | -7.3 | -2.9% | 18.4µM*
Clc1ccc(-c2cnc3n2CCCCC3)cc1 | 3.4% | -25.4% | 14.6µM* | ? | -10.6% | 9.2µM*
Cc1c(C(=O)NN2CCOCC2)oc2c1ccc1ccccc12 | 2.6% | 19.8% | -16.3% | -70.9* | 32.1% | ?
COc1ccc(-c2cc(C(=O)NCCCN3CCOCC3)c3cc(C(C)C)ccc3n2)cc1 | 275.4% | -8.4% | ? | ? | -11.1% | ?
OC(COc1ccc2c(c1)CCC2)CN1CCN(c2ccccc2F)CC1 (stereo unspecified) | 4.7% | -38.5% | -10.2% | -52.6* | ? | -8.6%
CCOC(=O)N1CCN(C(=O)c2oc3ccc(S(=O)(=O)N4CCCCC4)cc3c2C)CC1 | -0.5% | -23.0% | ? | 16.3 | 0.8% | ?
COc1ccc(/C(C)=N\Nc2nc(-c3ccccc3)cc(=O)[nH]2)cc1 | 113.8% | -7.6% | -18.2% | 10.4 | -2.5% | -15.5%

Screens deposited in PubChem BioAssay by National Center for Advancing Translational Sciences (NCATS).
